# According to PubChem BioAssay:
# “And” between values parts separate entries of the source, which are not always exact repeats. Equal values may be shown once. Records with an inconclusive call do not appear. The source made the active and inactive calls.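 The calls were made as follows, unless noted: active = normalized viability below 100% at a tested concentration; inactive = the rest.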
# Legend:
# [1] = viability loss in pontine glioma line – cell-based, SU-DIPG-XVII, MIPE5.0, CellTiter-Glo, qHTS, dose response (AID 1347060; cut-off not given, nearly all actives have AC50 up to about 26 µM); conditions: CellTiter-Glo ATP luminescence
# [2] = viability loss in pontine glioma line – cell-based, SU-DIPG-XIII, MIPE5.0, CellTiter-Glo, qHTS, dose response (AID 1347064; cut-off not given, nearly all actives have AC50 up to about 23 µM); conditions: CellTiter-Glo ATP luminescence
# [3] = viability loss in pontine glioma line – cell-based, SU-DIPG-XXV, MIPE5.0, CellTiter-Glo, qHTS, dose response (AID 1347065; cut-off not given, nearly all actives have AC50 up to about 26 µM;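 also: cells exposed to compound for 48 hours before ATP readout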); conditions: CellTiter-Glo ATP luminescence
# [4] = growth inhibition of DIPG cells – cell-based, MIPE4.0 library, CellTiter-Glo luminescence, qHTS (AID 1347066; cut-off not given, nearly all actives have AC50 up to about 30 µM;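 also: cells exposed to compound for 48 hours before readout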); conditions: SU-DIPG-VI viability, CellTiter-Glo ATP luminescence
# [5] = JHH-DIPG-1 glioma cell viability, MIPE5.0 library, CellTiter-Glo luminescence, qHTS (AID 1347067; cut-off not given, nearly all actives have AC50 up to about 26 µM;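 also: cells exposed to compound for 48 hours before readout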); conditions: JHH-DIPG-1 glioma viability, CellTiter-Glo ATP luminescence
# [6] = growth inhibition of DIPG cells – cell-based, MIPE5.0 library, qHTS (AID 1347068; cut-off not given, nearly all actives have IC50 up to about 30 µM); conditions: SU-DIPG-XXV viability
# [7] = viability loss with induced miR-34 in A549 – imaging, A549 dox-inducible miR-34, nuclei and caspase counts, primary screen (AID 1347080;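 active = compounds whose cell count with miR-34 switched on is under 0.7 times the count with it off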); conditions: A549 miR-34 inducible, Hoechst nuclei count, 48 h
# [8] = compounds altering HSF1 focus formation in cells – imaging, Selleck Cancer Library (AID 1347162; in the data active = plate-normalised HSF1 focus index below about 0.46); conditions: human cells, HSF1 nuclear foci imaging, at 10 µM; SSMD: measured here: HSF1 foci SSMD mean; cell count: measured here: cell number; plate-normalised HSF1 focus index: stronger effect = lower value
# [9] = MELAS cybrid and Rieske KO viability enhancers – cell-based, MELAS cybrids, Rieske KO mouse fibroblasts, CellTiter-Glo, primary screen (AID 1508586;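 active = mean z-score across replicates of 1.96 or higher in either the MELAS or the Rieske mutant cell line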;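 also: z relative to plate mean and SD of compound and empty wells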); conditions: low glucose
# [10] = drug combination growth inhibition, ovarian cancer – cell-based, oncology-focused library, rucaparib conditional, profiling panel (AID 1508598); conditions: patient-derived ovarian cancer cells, CellTiter-Glo viability, 144 h, stronger effect = lower value
# [11] = growth inhibition, single agent or in combination, cell-based, chromothripsis tumors, cisplatin or BGB combos (AID 1671449; in the data active = inhibition above about 80%;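 also: cells exposed for 96 hours; 0% = vehicle DMSO and 100% = killing by high DMSO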); conditions: LFS_MB_P medulloblastoma cells
# [12] = growth inhibition, single agent and combos, cell-based, chromothripsis tumors, cisplatin or BGB combos (AID 1671450; in the data active = inhibition above about 80%;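 also: cells exposed to compound for four days; 0% = vehicle DMSO and 100% = cell killing by high DMSO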); conditions: HDN33 neuroblastoma cells, stronger effect = higher value
# [13] = growth inhibition, single agents and combos, ICB984, cell-based, cisplatin or BGB combos, synergistic combos for chromothripsis tumors (AID 1671451; call rule not given here;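 also: cells exposed for 96 hours before readout; 0% = vehicle DMSO and 100% = killing by high DMSO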); conditions: ICB984 medulloblastoma cells, drug combinations, stronger effect = higher value
# [14] = growth inhibition, single agents and combos, HTB85, cell-based, BGB or cisplatin IC20 combos, synergistic combos for chromothripsis tumors (AID 1671453; in the data active = inhibition above about 80%;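 also: cells exposed for 96 hours before readout; 0% = vehicle DMSO and 100% = high DMSO killing control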); conditions: HTB85 osteosarcoma cells, drug combinations, stronger effect = higher value
# [15] = growth inhibition, MDA-MB-436, cell-based, BGB or cisplatin combos, synergistic combos for chromothripsis tumors (AID 1671458; call rule not given here;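 also: cells exposed for 96 hours; 0% = vehicle DMSO and 100% = killing by high DMSO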); conditions: MDA-MB-436 breast carcinoma growth inhibition, drug combinations, stronger effect = higher value
# [16] = BT084 cell growth, single and combined drugs, ICGC_MB145, cisplatin and BGB IC40 combos (AID 1671461; in the data active = inhibition above about 80%;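 also: cells exposed to drugs for 96 hours; 0% = vehicle DMSO and 100% = high DMSO full killing control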); conditions: BT084 medulloblastoma cells, drug combinations, stronger effect = higher value
# [17] = RCMB18 cell growth, single agent and combined, cisplatin and BGB IC40 combos (AID 1671462; in the data active = inhibition above about 80%;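 also: cells exposed to compound for four days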); conditions: RCMB18 medulloblastoma cells, stronger effect = higher value
structure (smiles),measurement,setting,value
NC(=O)c1ccc(I)c([N+](=O)[O-])c1,outcome,[1],inactive
same,outcome,[2],inactive
same,outcome,[3],inactive
same,outcome,[4],inactive
same,outcome,[5],inactive
same,outcome,[6],inactive
same,fold change,"[7]; stronger effect = lower value, cell number ratio, induced over uninduced",0.861 (inactive)
same,fold change,[7]; measured here: relative caspase fold change +Dox/-Dox,0.928
same,cell count,"[7]; measured here: total cells with miR-34 induction, stronger effect = lower value",7270
same,cell count,[7]; measured here: total cells without miR-34 induction,8450
same,SSMD,[8],1.45
same,cell count,[8],6730
same,plate-normalised HSF1 focus index,[8],1.07 (inactive)
same,z-score,"[9]; MELAS cybrid survival, CellTiter-Glo 48 h, stronger effect = higher value",-0.444 (inactive)
same,z-score,"[9]; Rieske KO mouse fibroblast survival, CellTiter-Glo 72 h",0.628
same,viability,"[10]; at 0.000305 µM, OCI-C5x cells, with rucaparib 10 µM, 100% = cells with rucaparib alone",109% (inactive)
same,viability,"[10]; at 0.000305 µM, OCI-C5x cells, without rucaparib",119% (inactive)
same,viability,"[10]; at 0.000305 µM, OCI-P5x cells, with rucaparib 20 µM, 100% = cells with rucaparib alone",98.3% (active)
same,viability,"[10]; at 0.000305 µM, OCI-P5x cells, without rucaparib",94.7% (active)
same,viability,"[10]; at 0.00122 µM, OCI-C5x cells, with rucaparib 10 µM, 100% = cells with rucaparib alone",110% (inactive)
same,viability,"[10]; at 0.00122 µM, OCI-C5x cells, without rucaparib",116% (inactive)
same,viability,"[10]; at 0.00122 µM, OCI-P5x cells, with rucaparib 20 µM, 100% = cells with rucaparib alone",102% (inactive)
same,viability,"[10]; at 0.00122 µM, OCI-P5x cells, without rucaparib",97.6% (active)
same,viability,"[10]; at 0.00488 µM, OCI-C5x cells, with rucaparib 10 µM, 100% = cells with rucaparib alone",113% (inactive)
same,viability,"[10]; at 0.00488 µM, OCI-C5x cells, without rucaparib",127% (inactive)
same,viability,"[10]; at 0.00488 µM, OCI-P5x cells, with rucaparib 20 µM, 100% = cells with rucaparib alone",101% (inactive)
same,viability,"[10]; at 0.00488 µM, OCI-P5x cells, without rucaparib",102% (inactive)
same,viability,"[10]; at 0.0195 µM, OCI-C5x cells, with rucaparib 10 µM, 100% = cells with rucaparib alone",127% (inactive)
same,viability,"[10]; at 0.0195 µM, OCI-C5x cells, without rucaparib",126% (inactive)
same,viability,"[10]; at 0.0195 µM, OCI-P5x cells, with rucaparib 20 µM, 100% = cells with rucaparib alone",103% (inactive)
same,viability,"[10]; at 0.0195 µM, OCI-P5x cells, without rucaparib",95.1% (active)
same,viability,"[10]; at 0.0781 µM, OCI-C5x cells, with rucaparib 10 µM, 100% = cells with rucaparib alone",119% (inactive)
same,viability,"[10]; at 0.0781 µM, OCI-C5x cells, without rucaparib",117% (inactive)
same,viability,"[10]; at 0.0781 µM, OCI-P5x cells, with rucaparib 20 µM, 100% = cells with rucaparib alone",97.2% (active)
same,viability,"[10]; at 0.0781 µM, OCI-P5x cells, without rucaparib",102% (inactive)
same,viability,"[10]; at 0.313 µM, OCI-C5x cells, with rucaparib 10 µM, 100% = cells with rucaparib alone",115% (inactive)
same,viability,"[10]; at 0.313 µM, OCI-C5x cells, without rucaparib",117% (inactive)
same,viability,"[10]; at 0.313 µM, OCI-P5x cells, with rucaparib 20 µM, 100% = cells with rucaparib alone",101% (inactive)
same,viability,"[10]; at 0.313 µM, OCI-P5x cells, without rucaparib",88.7% (active)
same,viability,"[10]; at 1.25 µM, OCI-C5x cells, with rucaparib 10 µM, 100% = cells with rucaparib alone",114% (inactive)
same,viability,"[10]; at 1.25 µM, OCI-C5x cells, without rucaparib",122% (inactive)
same,viability,"[10]; at 1.25 µM, OCI-P5x cells, with rucaparib 20 µM, 100% = cells with rucaparib alone",94.9% (active)
same,viability,"[10]; at 1.25 µM, OCI-P5x cells, without rucaparib",94.9% (active)
same,viability,"[10]; at 5 µM, OCI-C5x cells, with rucaparib 10 µM, 100% = cells with rucaparib alone",102% (inactive)
same,viability,"[10]; at 5 µM, OCI-C5x cells, without rucaparib",122% (inactive)
same,viability,"[10]; at 5 µM, OCI-P5x cells, with rucaparib 20 µM, 100% = cells with rucaparib alone",110% (inactive)
same,viability,"[10]; at 5 µM, OCI-P5x cells, without rucaparib",91.7% (active)
same,inhibition,"[11]; at 0.5 µM, stronger effect = higher value",-30.4% (inactive) and -3.77% (inactive)
same,inhibition,"[11]; measured here: combination with BGB IC20, at 0.005 µM",11.8% and -4.71%
same,inhibition,"[11]; measured here: combination with BGB IC40, at 0.005 µM",-7.86% and -37.5%
same,inhibition,"[11]; measured here: combination with BGB IC40, at 0.05 µM",5% and -21.1%
same,inhibition,"[11]; measured here: combination with cisplatin, at 0.5 µM, stronger effect = higher value",-54.2% and -27.9%
same,inhibition,"[11]; measured here: combination with cisplatin, at 5 µM, stronger effect = higher value",-10.7% and -15.7%
same,inhibition,"[12]; BGB combo, at 5 µM",13.3% and -25.3%
same,inhibition,[12]; at 0.5 µM,0.82% (inactive) and -18.3% (inactive)
same,inhibition,"[12]; cisplatin combo, at 5 µM",6.61% and -13.4%
same,inhibition,"[12]; measured here: with BGB IC20 combination, at 0.5 µM",-4.77% and -10.4%
same,inhibition,"[12]; measured here: with cisplatin IC20 combination, at 0.5 µM",8.47% and -16.9%
same,inhibition,"[12]; single agent, at 5 µM",-4.01% and -42.6%
same,inhibition,"[13]; BGB IC20 combo, at 0.005 µM",6.79% and -19.8%
same,inhibition,"[13]; BGB IC40 combo, at 0.005 µM",-8.71% and -63.3%
same,inhibition,"[13]; BGB IC40 combo, at 0.05 µM",6.96% and -25.8%
same,inhibition,[13]; at 0.5 µM,-18.4% (inactive) and -40.8% (inactive)
same,inhibition,"[13]; cisplatin combo, at 0.05 µM",4.36% and -30.8%
same,inhibition,"[13]; cisplatin combo, at 0.5 µM",-11.9% and -53.2%
same,inhibition,"[13]; cisplatin combo, at 5 µM",-10.4% and -25.8%
same,inhibition,"[13]; measured here: 5 uM single agent, at 5 µM",-7.67% and -25%
same,inhibition,[14]; at 0.5 µM,9.09% (inactive) and -11.2% (inactive)
same,inhibition,"[14]; measured here: with BGB IC20, at 0.5 µM",18.2% and -8.85%
same,inhibition,"[14]; measured here: with BGB IC20, at 5 µM",-13% and -0.795%
same,inhibition,"[14]; measured here: with cisplatin IC20, at 0.5 µM",-4.67% and -22.1%
same,inhibition,"[14]; measured here: with cisplatin IC20, at 5 µM",-22.8% and -21.8%
same,inhibition,"[14]; single agent, at 5 µM",-0.511% and -17.6%
same,inhibition,[15]; at 0.5 µM,-14.6% (inactive) and -27.1% (inactive)
same,inhibition,"[15]; measured here: BGB combination, at 0.5 µM",-12.7% and -19.7%
same,inhibition,"[15]; measured here: BGB combination, at 5 µM",6.5% and -14.3%
same,inhibition,"[15]; measured here: cisplatin combination, at 0.5 µM",-24.5% and -37.3%
same,inhibition,"[15]; measured here: cisplatin combination, at 5 µM",-16.7% and -24%
same,inhibition,[16]; at 0.5 µM,-19.3% (inactive) and -16.2% (inactive)
same,inhibition,"[16]; cisplatin combination, at 0.5 µM",8.84% and -1.53%
same,inhibition,"[16]; cisplatin combination, at 5 µM",4.99% and 0.215%
same,inhibition,"[16]; measured here: BGB IC40 combination 0.05 uM, at 0.05 µM",25.4% and -22.5%
same,inhibition,"[16]; single agent, at 5 µM",-9.27% and -35.4%
same,inhibition,[17]; at 0.5 µM,2.19% (inactive) and -9.96% (inactive)
same,inhibition,"[17]; cisplatin combo, at 5 µM",15.5% and 33.9%
same,inhibition,"[17]; measured here: BGB IC40 combination, at 0.05 µM",-12.1% and -17.3%
same,inhibition,"[17]; measured here: combination with cisplatin, at 0.5 µM",21.4% and 23.8%
same,inhibition,"[17]; single agent, at 5 µM",-9.55% and -39.2%
